Our source for the binding signal and Kd values is publication PMC5913336, “True equilibrium measurement of transcription factor-DNA binding affinities using automated polarization microscopy”.

The target in this experiment is Tll (Drosophila melanogaster, UniProt P18102 21-118). Nature of the experiment: FP; 33 mM phosphate pH 7.0, 90 mM NaCl, 0.01% Tween 20, 0.1 mM DTT, 0.5% agarose; room temperature. The settings on record: tags: N-GST (pGEX-6P-1, kept); dsDNA, one strand shown.
Tll, sequence (P18102 21-118): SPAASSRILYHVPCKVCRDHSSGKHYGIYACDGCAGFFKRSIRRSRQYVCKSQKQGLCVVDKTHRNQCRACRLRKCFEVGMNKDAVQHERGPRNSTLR
As to AAAAAGTAAAAT, the binding signal was 18.6 Kd / Kd of best base at the position.
Regarding AAAAAGTCACAT, the binding signal is 1.72 Kd / Kd of best base at the position.
Turning to AAAACGTCAAAT, the binding signal was 8.65 Kd / Kd of best base at the position.
On the same count and under the same terms, for AATAAGTCAAAT the value was 2.37 Kd / Kd of best base at the position; for AGAAAGTCAAAT, 2.99 Kd / Kd of best base at the position.
The same measure, in the same setting: for AAAAAGTCCAAT the value was 14.4 Kd / Kd of best base at the position.
AAAAGGTCAAAT: the binding signal is 6.02 Kd / Kd of best base at the position.
Still for that read-out and setting: for AAAAAGTCAAGT the value was 3.05 Kd / Kd of best base at the position.
On the same count and under the same terms, for AAGAAGTCAAAT the value was 1.73 Kd / Kd of best base at the position; for AAAAAGTCAAAG, 2.05 Kd / Kd of best base at the position.
Turning to AAAATGTCAAAT, the binding signal was 15 Kd / Kd of best base at the position.
The same measure, in the same setting: with AAAAAATCAAAT the figure was 10.1 Kd / Kd of best base at the position; with AAATAGTCAAAT, 12.4 Kd / Kd of best base at the position.
The same measure, in the same setting: with AAAAAGTCATAT the figure was 3.23 Kd / Kd of best base at the position; with AAACAGTCAAAT, 11.1 Kd / Kd of best base at the position; with AAAAAGCCAAAT, 7.08 Kd / Kd of best base at the position.
As for CAAAAGTCAAAT, the binding signal is 2.71 Kd / Kd of best base at the position.
For AAAAAGGCAAAT, the binding signal was 7.78 Kd / Kd of best base at the position.
Same read-out and setting: with AAAAAGTCAATT the figure was 1.96 Kd / Kd of best base at the position; with AAAAAGTCAGAT, 4.13 Kd / Kd of best base at the position; with AAAAAGTCAACT, 2.61 Kd / Kd of best base at the position.
For the sequence AAAAAGTCAAAA, the binding signal is 1.57 Kd / Kd of best base at the position.
Still for that read-out and setting: for GAAAAGTCAAAT the value was 1.71 Kd / Kd of best base at the position; for AAAAAGTGAAAT, 71.7 Kd / Kd of best base at the position.
As to AAAAATTCAAAT, the binding signal was 71.4 Kd / Kd of best base at the position.
In the case of TAAAAGTCAAAT, the binding signal was 2.03 Kd / Kd of best base at the position.
AACAAGTCAAAT: the binding signal is 3.38 Kd / Kd of best base at the position.
The same measure, in the same setting: for AAAAAGACAAAT the value was 36.4 Kd / Kd of best base at the position.
On the same count and under the same terms, for AAAAAGTCAAAC the value was 1.05 Kd / Kd of best base at the position.
As to AAAAAGTCAAAT, the Kd – broadly, the equilibrium constant for the complex coming apart – was approximately 4.1 nM.
Consider AAAAACTCAAAT, for which the binding signal is 57.7 Kd / Kd of best base at the position.
Still for that read-out and setting: for AAAAAGTTAAAT the value was 2.32 Kd / Kd of best base at the position; for ATAAAGTCAAAT, 2.33 Kd / Kd of best base at the position; for AAAAAGTCTAAT, 13.1 Kd / Kd of best base at the position.
In the case of AAAGAGTCAAAT, the binding signal is 3.96 Kd / Kd of best base at the position.
ACAAAGTCAAAT: the binding signal was 3.41 Kd / Kd of best base at the position.
With AAAAAGTCGAAT, the binding signal was 5.21 Kd / Kd of best base at the position.
